Screening results deposited in PubChem by several laboratories.
Ba/F3 V617F tox – lowers viability of Ba/F3 cells expressing EpoR and JAK2V617F; ATP luminescence; inhibition, % at 5.6 µM; 220,000 compounds, 1.1% hits;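 active = inhibition above the campaign mean plus 3 SD over all tested compounds, cut at about 24% in these data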;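 also: cytokine-independent growth of Ba/F3 cells driven by EpoR plus mutant JAK2; 0% = DMSO-treated cells and 100% = JAK inhibitor I control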
KLF5 inhibitor – inhibitors of KLF5 expression; DLD-1 KLF5 promoter-luciferase reporter, luminescence; inhibition, % at 5 µM; 290,000 compounds, 0.23% hits;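 active = inhibition above a per-plate limit of that plate's mean compound inhibition plus 3 SD, cut at about 60% in these data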;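 also: 0% = DMSO wells and 100% = LY294002 at 200 µM; higher means less KLF5 promoter-driven luciferase light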
BaF3 tox – counter-screen for JAK2V617F inhibitors: parental Ba/F3 viability inhibitors. CellTiter-Glo ATP luminescence. inhibition, % at 5.6 µM. 220,000 compounds, 1.1% hits;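 active = inhibition above a per-campaign cutoff, the mean inhibition of all tested compounds plus 3 SD, cut at about 27% in these data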;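 also: 0% = DMSO wells and 100% = JAK Inhibitor I control wells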
IEC-6 tox – kills IEC-6 intestinal cells in KLF5 counter-screen; IEC-6 cytotoxicity, luminescence viability; inhibition, % at 5 µM; 290,000 compounds, 0.78% hits; AID 1825;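 also: 0% = plate median of test compound wells and 100% = cytotoxic reference compound wells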
aSyn 5UTR inh – MLPCN primary screen, SNCA 5' untranslated region; alpha-synuclein 5'UTR reporter, inhibitor activity; inhibition, % (tested at 7.5 µM); 300,000 compounds, 0.82% hits; AID 1813; in the data active = inhibition above about 60%; inconclusive = no clear call, values can overlap the other calls;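 also: H4 neuroglioblastoma cells stably carrying SNCA 5'UTR luciferase fusion; 0% = DMSO wells and 100% = positive control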
APP 5UTR inh – APP translation inhibition. inhibition, % at 2 µM. SH-SY5Y APP 5'UTR-luciferase reporter, luminescence. 190,000 compounds, 0.82% hits;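 active = inhibition above a set limit, derived from the sample mean plus 3 SD, cut at about 45% in these data; inconclusive = one replicate passes the limit while the other fails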
IEC-6 cytotox cf – confirmation of cytotoxic compounds in rat IEC-6 intestinal epithelial cells. shares compounds with IEC-6 tox. IEC-6 rat intestinal epithelial viability, luminescence. inhibition, % at 5 µM. 1,900 compounds, 63% hits. AID 1907;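 also: 0% = vehicle and 100% = reference cytotoxic drug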
* = called active by the depositor; ? = inconclusive; / = no result shown. Only some compounds are listed: those with a hit (about 2.2% of all), similar ones and a draw of the others. Rule as the data show it, unless noted: active = inhibition above about 22%; inactive = the rest.

SMILES | Ba/F3 V617F tox | KLF5 inhibitor | BaF3 tox | IEC-6 tox | aSyn 5UTR inh | APP 5UTR inh | IEC-6 cytotox cf
O=C(Nc1ccccc1)Nc1ccc(-n2ccc(C(F)(F)F)n2)cc1 | 57.7* | -138.3 | 63.0* | 22.1* | -276.6 | / | 23.2*
Nc1nn(-c2ccccc2)c(N)c1N=Nc1ccccc1 | 64.3* | -115.3 | 64.3* | 34.2* | -105.6 | -3.1 | 40.2*
Cc1cccc(NNC(=O)C(=O)NNc2cccc(C)c2)c1 | -1.0 | 34.3 | -0.8 | 33.9* | -6.9 | / | -14.2
Cc1ccccc1OCCn1c(=S)[nH]c2c(N)ncnc21 | / | -0.7 | / | 2.1 | 3.4 | / | /
Cc1cc(C)cc(NS(=O)(=O)c2ccc(-c3cnc(C4CC4)o3)cc2)c1 | / | 59.3 | / | 87.2* | 93.4* | / | 50.7*
Cc1ccc(S(=O)(=O)NC(=O)N(C)C2CCCCC2)cc1 | -0.3 | -25.0 | -2.4 | 3.3 | 7.4 | / | /
O=C(Nc1ccccc1)c1ccc(Nc2c([N+](=O)[O-])cc([N+](=O)[O-])c3ccccc23)cc1 | -3.3 | -19.6 | 3.1 | -3.5 | 20.1 | -16.6 | /
O=[N+]([O-])c1cc(C=Nc2cccc3c(O)cccc23)ccc1Cl | / | -13.2 | / | 33.3* | 37.6 | / | -4.2
CCOc1ccc(CCNC(=O)CCNC(=O)c2ccccc2Cl)cc1OCC | / | -52.5 | / | 4.5 | 26.5 | / | /
CCOc1ccc(S(=O)(=O)N2CCN=C2c2ccccc2)cc1 | / | 23.4 | / | 26.4* | -27.4 | / | 22.6*
COc1cccc(NC(=O)CCNC(=O)C2CCN(S(=O)(=O)c3ccc(F)cc3)CC2)c1 | / | -2.9 | / | 8.8 | 10.3 | / | /
NCCCC[C@H](N)c1nnc([C@H](CCC(=O)O)NC(=O)C2CCNCC2)o1 | -4.3 | -11.0 | -3.3 | -1.4 | 3.6 | -7.6 | /
O=C(Nc1ccc(-c2nc3ncccc3o2)cc1)c1ccc([N+](=O)[O-])o1 | / | 13.8 | / | 80.0* | 100.3* | / | 8.3
N#C/C(=C(/O)c1ccc(Br)s1)c1nc2ccccc2[nH]1 | / | 8.0 | / | 33.6* | -52.6 | / | 46.2*
Cc1cc2nc(C3CCN(Cc4nnnn4Cc4cccs4)CC3)[nH]c2cc1C | 1.7 | -11.5 | 6.8 | 46.3* | 63.0* | 3.6 | 34.4*
CN(C)CCCNC(=O)c1ccccn1 | -3.8 | 7.3 | 0.9 | 2.0 | 11.0 | -3.0 | /
CCSC1=C(C#N)C(c2ccc(C)s2)CC(=O)N1 (stereo not given) | -2.1 | -3.5 | 0.0 | -1.4 | 18.4 | -2.2 | /
O=C(Nc1ccccc1F)c1ccc(CNS(=O)(=O)c2cccc(C(F)(F)F)c2)cc1 | -0.6 | 2.9 | 1.4 | -0.7 | -15.0 | 1.7 | /
COc1cc(/C=N/NC(=O)C(=O)/C=C2\NC3(CCCC3)Cc3ccccc32)ccc1O | -2.2 | -7.5 | 4.0 | 4.1 | 13.8 | -9.2 | /
C(=C\c1ccccc1)/CSc1nnc(-c2ccccc2)n1Cc1ccco1 | 40.7* | 5.7 | 22.6 | 34.2* | 14.2 | 16.6 | 35.6*
COCCNC(=O)CN(Cc1ccccc1)C(=O)CCC(=O)Nc1nccs1 | / | 7.1 | / | -6.8 | -6.3 | / | /
CC(C)C(=O)N1CCN(c2ccc(NC(=O)c3ccc([N+](=O)[O-])o3)cc2)CC1 | 67.4* | 8.7 | 33.1* | 23.9* | 34.8 | 57.3* | 14.3
Cn1nccc1C(=O)NC1CCCc2c1cnn2-c1ccc(C(C)(C)C)cc1 (stereo not given) | / | -6.0 | / | 22.8* | -0.7 | / | 21.2
CCN(CC)CCNc1ccc(CO)c2sc3ccccc3c(=O)c12 | 65.9* | 13.1 | 47.3* | 54.1* | -35.5 | 19.9 | 63.6*
Cc1ccc(C(=O)Nc2cccc(C(F)(F)F)c2)cc1Nc1cnccn1 | / | / | / | / | 34.3 | / | /
SMILES | Ba/F3 V617F tox | KLF5 inhibitor | BaF3 tox | IEC-6 tox | aSyn 5UTR inh | APP 5UTR inh | IEC-6 cytotox cf
CCn1nc(C)c(CN2CCCCC2C(=O)Nc2ccc(Oc3cccnc3)cc2)c1C (stereo not given) | / | -22.9 | / | -6.0 | 13.0 | / | /
COc1ccc(C(=O)N2CCN(C)C(=O)[C@@H]2C)cc1OC1CCN(C(C)=O)CC1 | / | -11.2 | / | -8.6 | 1.7 | / | /
CNc1oc(-c2ccc(C)cc2)nc1P(=O)(c1ccccc1)c1ccccc1 | -1.2 | 0.1 | 4.2 | 4.7 | -0.3 | 2.1 | /
Cc1ccc(CN2CCCCC2C(=O)Nc2ccc(Oc3cccnc3)cc2)o1 (stereo not given) | / | 26.9 | / | 38.4* | -58.3 | / | 36.7*
Cc1ccc(/C=N/NC(=O)c2ccc3c(c2)OCCO3)s1 | 64.9* | -35.5 | 37.3* | 34.2* | -117.5 | / | 48.6*
COc1ccccc1NS(=O)(=O)c1ccc(-c2cc(C)no2)s1 | / | 27.1 | / | 39.7* | -101.8 | / | 16.6
O=C(CNC(=O)N1CC(=O)Nc2ccccc21)Nc1cc(Cl)ccc1Cl | / | 0.9 | / | 7.2 | 0.8 | / | /
COc1ccc(Cl)cc1NC(=O)C1CCCN(c2ncnc3c2nc2n3CCCCC2)C1 (stereo not given) | / | -9.6 | / | 3.6 | -0.3 | / | /
CC(C)(C)C(=O)NC(=S)NNC(=O)c1ccc(-c2ccccc2)cc1 | 37.2* | 56.6 | 35.7* | 39.7* | 66.9* | 67.2* | 47.4*
Cc1cc(NC(=O)CSc2nnc3c(C)cc4c(C)ccc(C)c4n23)no1 | 2.2 | 52.4 | 9.9 | 54.9* | -14.9 | 13.6 | 21.5
CC(C)(C)c1ccc(/C=C/C(=O)Nc2nncs2)cc1 | 0.4 | -57.9 | 3.6 | 5.1 | -87.9 | -168.0 | /
CN1CCN(c2ccc(NC(=O)c3ccc([N+](=O)[O-])o3)cc2Cl)CC1 | / | -13.8 | / | 90.2* | ? | / | 28.8*
O=[N+]([O-])c1ccc(/C=C/c2ccc3cccc(O)c3n2)cc1 | / | -132.5 | / | 42.3* | -10.9 | / | 16.8
O=C(NNC(=O)c1cnccn1)c1ccc(Cl)c(Cl)c1 | / | 19.4 | / | 37.1* | ? | / | 21.6
COc1ccc(NC(=S)NNc2ccc(C(=O)O)cc2)cc1 | / | 2.1 | / | -4.7 | -107.1 | / | /
O=C(N/N=C/c1ccc(O)cc1)c1cc(-c2ccccc2)nc2ccccc12 | / | -14.2 | / | 1.7 | 13.9 | / | /
COc1cccc(NC(=S)Nc2cccc3ccccc23)c1 | / | -109.4 | / | 35.9* | -69.6 | / | 7.3
O=C(O)C[C@@H](CNC(=O)COc1ccc2ccc(=O)oc2c1)c1ccc(Cl)cc1 | / | -19.6 | / | -1.0 | 6.3 | / | /
O=C1c2ccccc2S(=O)(=O)c2cc(N3CCN(c4ccccc4)CC3)ccc21 | / | / | / | / | -18.6 | / | /
CC1CCc2nc(NC(=O)C3CC3)sc2C1 (stereo not given) | -3.7 | -63.0 | 3.7 | 2.5 | -137.8 | -21.4 | /
C=CCNC(=O)CN1CCC(NC(=O)c2ccco2)CC1 | -1.4 | -6.9 | 1.4 | -0.9 | -13.8 | 16.6 | /
O=C(Nc1ccc2oc(-c3ccncc3)nc2c1)c1ccc([N+](=O)[O-])o1 | / | -17.2 | / | 94.9* | -118.3 | / | 17.0
